Among all 360,000 compounds or so, about 130 (0.036%) were called active. The entries come from a sample that favours actives as a whole. Values without a mark were called inactive. No stated cut-off is given here; in the data, active means potentiation above about 30%; inactive means the rest.

D(1A) dopamine receptor (Homo sapiens), sequence (P21728 whole entry, looked up): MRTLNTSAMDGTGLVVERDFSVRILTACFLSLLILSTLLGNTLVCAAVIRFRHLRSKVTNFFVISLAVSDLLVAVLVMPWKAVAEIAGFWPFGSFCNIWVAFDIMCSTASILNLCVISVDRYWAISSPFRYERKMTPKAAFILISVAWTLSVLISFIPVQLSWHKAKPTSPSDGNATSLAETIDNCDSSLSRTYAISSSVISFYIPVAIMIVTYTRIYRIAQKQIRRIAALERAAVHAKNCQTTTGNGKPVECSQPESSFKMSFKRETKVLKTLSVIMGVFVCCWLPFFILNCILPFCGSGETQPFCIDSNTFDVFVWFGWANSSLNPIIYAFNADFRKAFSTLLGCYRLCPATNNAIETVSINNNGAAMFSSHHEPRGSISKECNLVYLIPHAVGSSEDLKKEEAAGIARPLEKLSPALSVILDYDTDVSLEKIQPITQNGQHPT

This assay has as its target D(1A) dopamine receptor (Homo sapiens) (UniProt P21728). In words: Potentiators of Human D1 Dopamine Receptor: qHTS. Further: 0% is about no effect. As to conditions: HEK293 TREx D1 cells, calcium flux, dopamine EC20 potentiation; at 10 µM; hits give high values.
As for `O=C(CSc1nc2nccnc2c(=O)n1CCc1c[nH]c2ccccc12)Nc1ccccc1F`, the potentiation is -3.65%. For `CCOC(=O)c1cccc(NC(=O)c2cc(CN3CCCC3)on2)c1`, the potentiation is -7.25%. As for `Oc1ccc(Cl)cc1C1C=C(c2ccc3c(c2)OCO3)NC(c2ccc(F)c(Br)c2)N1` (stereo not given), the figure is 1.65%; as for `O=C(CS(=O)(=O)c1cccc2nsnc12)N1CCN(c2cccc(Cl)c2)CC1`, 0.15%. For the molecule `O=C(CNC(=O)c1ccc(Cl)c(C(F)(F)F)c1)OC(C(=O)Nc1cc(C(F)(F)F)ccc1Cl)c1ccccc1` (stereo not given), the potentiation is 1.3%. Then `CCOc1ccc(C2C3=C(CCCC3=O)N(CC(=O)O)C3=C2C(=O)CCC3)cc1`, with 36% (active). Then `CCOC(=O)C1CCCN(C(=O)c2ccc3c(c2)sc2nc(-c4ccc(CC)cc4)cn23)C1` (stereo not given), with -1.95%; and `Brc1ccc(C2CC(c3ccccc3)=Nc3ccccc3N2)cc1` (stereo not given), with -5.6%. Then `Cc1ccc(CCNC(=O)Cn2c(-c3cccs3)cc3cc(F)ccc32)cc1`, with -3.65%. On to `CCN1CCN(c2cc(C)c3cc(NC(=O)c4cc(Cl)ccc4OC)ccc3n2)CC1`, for which the potentiation was -1.15%. For the molecule `CC(=O)c1ccc(NC(=O)CSc2nnc(NC(=O)Nc3ccccc3)s2)cc1`, the potentiation is 4.75%. In the case of `CCOc1ccccc1C(=O)NC1(C(F)(F)F)NC(=O)N(CCc2ccc(OC)c(OC)c2)C1=O` (stereo not given), the potentiation was -3.95%. For the molecule `Cc1cc(C)c2oc(C(=O)Nc3c(C(=O)Nc4ccccc4)oc4ccccc34)cc(=O)c2c1`, the potentiation was 0.8%. In the case of `CCCCCn1c(=O)[nH]c2cc(C(=O)Nc3cc(C)cc(C)c3)ccc2c1=O`, the potentiation was 1.1%. As for `Cc1cc(C)c(NC(=O)CSc2nc3nccnc3c(=O)n2CCc2c[nH]c3ccccc23)c(C)c1`, the potentiation was -2.8%. Then `COc1ccc(CCNc2nc(-c3ccc(F)cc3)cc(C(F)(F)F)n2)cc1OC`, with 3.1%; and `O=C(CNC(=O)c1ccccc1)OC(C(=O)Nc1cc([N+](=O)[O-])ccc1F)c1ccccc1` (stereo not given), with 5.6%.

For `N#Cc1nc(Nc2cc(F)cc(Cl)c2)nc(NC2CCCC2)n1`, the potentiation is -0.2%. Then `Cc1ccsc1CN(C(=O)c1oc2ccc(Br)cc2c1C)C1CCS(=O)(=O)C1` (stereo not given), with 0.7%; and `CC1CCC2(CC1)N=C(c1ccccc1)C(=O)N2CC(=O)Nc1ccc(F)c(Cl)c1` (stereo not given), with -3.15%. Regarding `CC1=C(c2ccc(C)c(C)c2)S(=O)(=O)NC1=NCc1ccccc1Cl`, the potentiation is -1.4%. On to `N#Cc1nc(Nc2cccc(Cl)c2)nc(NC2CCCC2)n1`, for which the potentiation was -2.6%.

For `CN1CCOc2cc(S(=O)(=O)N3CCN(S(=O)(=O)c4c(F)cccc4F)CC3)cnc21`, the potentiation is -1.8%. Then `O=C(Nc1ccc(C(=O)OCc2cc(=O)n3nc(C4CC4)sc3n2)cc1)c1ccc(F)cc1`, with -0.15%; and `Cc1cccc2nc(-c3ccc(Cl)s3)c(Nc3ccc4c(c3)OCCO4)n12`, with 1.7%.

For the molecule `CCN(CC)S(=O)(=O)c1ccc2c(c1)nc(CN(C)C(=O)Nc1ccc(Cl)cc1)n2C`, the potentiation is 0.4%. As for `Cc1csc2nc(COC(=O)c3ccccc3NC(=O)c3ccccc3Cl)cc(=O)n12`, the figure is 1.1%. Then `CCCCC(CC)CNC(=O)C1CCN(S(=O)(=O)c2cccc3nsnc23)CC1` (stereo not given), with 3.8%; and `CCS(=O)(=O)c1nc(S(=O)(=O)c2ccc(C)cc2)c(NCc2ccc(Cl)cc2)s1`, with -2.95%; and `CCOC(=O)c1c(NC(=O)/C=C/c2ccc(OC)cc2)sc2c1CCC(C)C2` (stereo not given), with 0.15%. Then `N#CN1CCC(NS(=O)(=O)c2cccc(F)c2)C1` (stereo not given), with -6.75%.

With `CCOc1ccc(OCC)c(NC(=O)c2c(C)nn(-c3ccccc3)c2-n2cccc2)c1`, the potentiation was -0.5%.

With `CCN(CCCNC(=O)Cn1ncc2c3ccccc3n(C)c2c1=O)Cc1ccccc1`, the potentiation is -1.8%. As to `CCOc1ccc(C2CC(=O)c3c([nH]c(C(=O)OCc4ccccc4)c3C)C2)cc1` (stereo not given), the potentiation was -3.65%.

As for `O=C1Cc2cc(S(=O)(=O)Nc3ccc(OC(F)(F)F)cc3)cc3c2N1CCC3`, the potentiation is 1.65%. As for `Cc1ccc(NC(=O)C2CCN(S(=O)(=O)c3cc(-c4noc(C)n4)ccc3C)CC2)c(C)c1`, the figure is -4.05%; as for `O=C(c1cnn(-c2ccc(F)cc2)c1-n1cccc1)N1CCN(c2ccc(F)cc2)CC1`, -1.95%. Then `CCc1ccc(N2C(=O)CN(S(=O)(=O)CC)CC2(C)C(=O)NC2CCCCC2)cc1` (stereo not given), with -0.1%; and `CC(C)CNc1ncnc2c1nnn2C`, with 2.3%; and `O=C(CSc1n[nH]c(-c2ccccc2)n1)N1CCCCC1`, with 2.7%. As for `Cc1ccc(Cn2ncc3c4sc(C)cc4n(C)c3c2=O)c(C)c1`, the figure is 0.9%; as for `CCC1=Nc2cc(C(=O)NCCCOC(C)C)ccc2Sc2ccc(C)cc21`, 3.75%. `Cc1cc2c(cc1S(=O)(=O)CCC(=O)Nc1ccc(OC(F)(F)F)cc1)OCC(=O)N2`: the potentiation was -3.35%. Then `Cc1c(C(=O)Nc2cccc(Cl)c2)oc2ccc(S(=O)(=O)N3CCOCC3)cc12`, with -2.25%. As for `CCc1ccc(NS(=O)(=O)c2ccc3[nH]cc(C(=O)NCCc4cccc(C)c4)c(=O)c3c2)cc1`, the potentiation is 2.6%.

Take `Cc1ccc(-n2ncc(C(=O)N(C)Cc3ccccc3)c2-n2cccc2)cc1`: the potentiation is -0.5%.

In the case of `Cc1ccc(CN2COc3cc(C)c4c(oc(=O)c5ccccc54)c3C2)cc1`, the potentiation was -0.2%.

Regarding `CCCCn1c(=O)c2oc3ccccc3c2n(CC(=O)Nc2ccccc2OC)c1=O`, the potentiation was 1.65%. As for `Cc1cccc(C(=O)N2c3nc(-c4ccco4)nn3C3(CCCCC3)[C@@H]3CCCC[C@@H]32)c1`, the figure is -0.1%; as for `Cc1cc(F)ccc1NC1(c2ccccc2)C(=O)c2ccccc2C1=O`, -5.75%. As for `Cc1ccccc1C(=O)Nc1nnc(S(=O)(=O)N(C)c2ccc(Cl)cc2)s1`, the figure is -0.45%. Turning to `COc1cccc(C(=O)Nc2ccc(-c3cc(C(F)(F)F)nn3-c3ccccc3)cc2)c1`, the potentiation was -4.85%. Then `CCOC(=O)c1c(C)n(S(=O)(=O)c2ccc(C)cc2C)c2ccc(NS(=O)(=O)c3ccc(C)cc3C)cc12`, with -1.05%; and `COc1ccc(CCNc2nc(-c3ccc(Cl)cc3)cc(C(F)(F)F)n2)cc1OC`, with 0.65%; and `Cc1cc2c(s1)c1cnn(Cc3cc(F)c(Cl)cc3Cl)c(=O)c1n2C`, with -0.95%. Then `Cc1ccc(S(=O)(=O)N2CCC(C(=O)Nc3cc(C)ccc3C)CC2)cc1`, with -2.85%; and `Cc1ccc(CNC(=O)CCc2c(C)nc3c(c(C)nn3-c3ccccc3)c2C)cc1`, with -2.25%.

As to `COc1ccc(N2CCN(S(=O)(=O)CCNC(=O)C(c3ccccc3)c3ccccc3)CC2)cc1`, the potentiation is -0.4%. As for `COC(=O)c1c(NC(=O)C(C)Oc2ccc(Cl)c(C)c2)sc(C)c1C` (stereo not given), the figure is 0.65%; as for `COc1cccc(-c2nnc(SCC(=O)N3CCC(C)CC3)o2)c1`, -1.7%.

With `Cc1ccccc1CNC(=O)CCc1cn(Cc2ccccc2C)c2ccccc12`, the potentiation is -5.7%. Then `Cc1ccc(C)c(Cn2c(C(=O)O)c(CNCc3cccs3)c3ccccc32)c1`, with 19.9%; and `COc1ccc(Cc2nc3ccc(C(=O)NCc4ccccc4C)cc3o2)cc1`, with -2.05%.

Take `O=C(Cc1ccc(Cl)cc1)NCC(c1cccs1)S(=O)(=O)c1ccc(Cl)cc1` (stereo not given): the potentiation was -0.5%.

In the case of `CC(=O)c1ccc(NC(=O)CSc2nc(-c3ccccc3F)nc3c2c(=O)n(C)c(=O)n3C)cc1`, the potentiation is -0.45%. Turning to `CCSc1nnc(NC(=O)c2cc(=O)c3cc(C)c(C)cc3o2)s1`, the potentiation was 0.15%.

Regarding `COC(=O)c1ccccc1NC(=O)c1ccc(C#N)cc1`, the potentiation was 3.5%.

For the molecule `O=C(Cn1c(=O)n(Cc2cccs2)c(=O)c2cccnc21)Nc1ccc(F)cc1`, the potentiation was -2.6%. On to `COc1ccc(-c2cccc(NS(=O)(=O)c3cc(C)c(OC)c(C)c3C)c2)nn1`, for which the potentiation was -2.1%. With `Cc1ccc(SCC(=O)Nc2ccc3oc(-c4ccccc4C)nc3c2)cc1`, the potentiation was -0.2%.

Source of the values: PubChem BioAssay AID504651 (National Center for Advancing Translational Sciences (NCATS), 2011).
